Compounds without any hit were thinned out: in the full panel of roughly 83,000, 20% have a hit.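 Step 1: grow cells in 96-well plates. Step 2: add test compound at a single concentration. Step 3: incubate 48 h. Step 4: record percent growth.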 Values without a mark were called inactive. The source made the active and inactive calls. The calls were made as follows: active = growth percent below 10; inactive = the rest.

One experiment concerns NCI-H23 lung. The experiment in a line: NCI-60 one-dose screen, 48 h (100 = growth as untreated, 0 = no growth, -100 = all killed). The following applies: 10 µM.
Regarding `COc1cccc(-c2ccc(/C=N/NC(=O)c3[nH]c4ccc(Br)cc4c3-c3ccccc3)o2)c1`, the growth was 22.4%.
Still for that read-out and setting: in the case of `COc1ccc2nc(Cl)c(-c3cc(-c4ccccc4)nc(=O)[nH]3)cc2c1` it was 57.9%; in that of `COc1cc2c(c(OC)c1OC)C(=O)CC(c1cccc(NC(=O)c3cccc(N)c3)c1)O2` (stereo unspecified), 91.1%.
On the same count and under the same terms, in the case of `COc1ccc(-c2nc(S(=O)(=O)c3ccccc3)c(S(C)(=O)=O)o2)cc1` it was 3.05% (active).
Consider `CN1CCN(c2ccc(C(=O)/C=C/c3ccc(C#N)cc3)cc2)CC1`, for which the growth is 76.5%.
Same read-out and setting: to `O=C(NO)c1ccc(Cn2ccc3c(NCc4ccccc4)ncnc32)cc1` belongs -74.3% (active); to `O=C(O)CCCCCCCCCCN1C(=O)/C(=C/c2cnc(-c3ccccc3)s2)SC1=S`, 55.9%.
Same read-out and setting: in the case of `Cc1cc(=O)oc2cc(OCCCCOc3ccc(/C=C/C(=O)Nc4ccccc4[N+](=O)[O-])cc3)ccc12` it was 98.8%; in that of `CCOC(=O)CNC(=O)CN(Cc1ccccc1)C(=O)[C@@]1(C)CCC[C@]2(C)[C@H]3CC4C(C(C)C)=C[C@]3(CC[C@H]21)[C@@H]1C(=O)CCC(=O)[C@H]41`, 48.9%; in that of `Cc1ccc(-c2cc(-c3cc4ccccc4nc3Cl)[nH]c(=O)n2)cc1`, 10.1%.
Still for that read-out and setting: in the case of `COc1ccc2cc([C@H](C)C(=O)NCc3ccccc3)ccc2c1` it was 33.6%.
In the case of `COc1cc(Cn2c(C(F)(F)F)cc3c(Cl)ncnc32)ccn1`, the growth was -66.6% (active).
The same measure, in the same setting: to `CN(C)c1cccc2c(S(=O)(=O)Nc3cccc(-c4csc(NC(=O)CCCCCN5CCN(c6cc7c(cc6F)C(=O)N(C6CCC(=O)NC6=O)C7=O)CC5)n4)c3)cccc12` (stereo unspecified) belongs 60.2%.
Still for that read-out and setting: in the case of `COc1ccc(-c2nc(S(=O)(=O)c3ccc(C)cc3)c(S(=O)(=O)CC(=O)N(C)Cc3ccccc3)o2)cc1` it was 44%; in that of `COc1ccc(C=CC(=O)c2ccc(-n3c(C)nc4c(cnn4-c4ccccc4)c3=O)cc2)cc1`, 72.4%; in that of `O=S(=O)(Nc1ncccn1)c1ccc(-n2c(-c3ccc(Br)cc3)nc(-c3ccccc3)c2-c2ccccc2)cc1`, 22.5%.
The same measure, in the same setting: to `COc1cc(/C=C/C(=O)c2ccc(NC(=O)CSc3nnc(-c4c[nH]c5ccccc45)n3-c3ccccc3)cc2)cc(OC)c1OC` belongs 47.7%; to `CCCn1c(=O)c2[nH]c(-c3ccc(OCc4nc5ccccc5[nH]4)cc3)nc2n(CCC)c1=O`, 32.5%; to `Cc1ccc2nc(COc3ccc(C(=O)NNC(=S)NC(=O)c4ccccc4)cc3)[nH]c2c1`, 53.3%.
In the case of `COc1nccnc1NS(=O)(=O)c1ccc(NC2=C(Cl)C(=O)c3nc(C)ccc3C2=O)cc1`, the growth is 83.7%.
The same measure, in the same setting: to `N#Cc1c(NC(=O)c2ccc(C(O)(C(F)(F)F)C(F)(F)F)cc2)sc2c1CCC(=O)C2` belongs -81% (active); to `O=C(Cn1nc(-c2ccccc2)ccc1=O)NNC(=S)NC1CCCCC1`, 105%.
Same read-out and setting: in the case of `O=C(/C=C/Nc1ccccc1)c1ccc2c(c1)Nc1ccccc1S2` it was 70%; in that of `CC1(c2ccccc2)NC(=O)N(CC(=O)Nc2ccc(C(=O)/C=C/c3ccc(Br)cc3)cc2)C1=O` (stereo unspecified), 64.4%.

The test system of the next experiment is NCI-H226 lung. Described as above. Particulars: 10 µM.
For `O=c1oc2ccc(-c3ccc(F)cc3F)cc2c(=O)n1-c1ccc(F)c(Cl)c1`, the growth was -24.8% (active).
The same measure, in the same setting: to `O=C(c1ccc(O)cc1)C1[C@H](c2ccccc2Br)[C@@H](c2ccccc2)NC12C(=O)Nc1ccc(Br)cc12` (stereo partly specified) belongs 36.5%.
The same measure, in the same setting: to `O=C(Nc1cccc(-c2cn(-c3ccc4oc(=O)ccc4c3)nn2)c1)Nc1cc(C(F)(F)F)cc(C(F)(F)F)c1` belongs 33.4%; to `O=C1N/C(=N\c2nccs2)S/C1=C\c1cccs1`, 19.9%.
Same read-out and setting: in the case of `COc1ccc2[nH]c(O)c(N=NC(=O)COc3ccc(NC(=O)Nc4ccc(Cl)cc4)cc3)c2c1` it was -38.5% (active); in that of `COc1ccc(OC)c(-c2cc(-c3c[nH]c4ccccc34)nc(N)c2C#N)c1`, 14%; in that of `N#Cc1ccc(-c2nn(-c3ccc(C(=O)O)cc3)cc2CNc2ccc(Oc3ccccc3)cc2)cc1`, 85.1%.
Consider `N#Cc1ccc(-c2nn(-c3ccc(C(=O)O)cc3)cc2CNc2cc(Cl)cc(C(F)(F)F)c2)cc1`, for which the growth is 4.02% (active).
Turning to `CO[C@@H]1CSS[C@H]1Cn1nc(-c2ccc(Oc3ccccc3)cc2)c2c(N)ncnc21`, the growth is 24.7%.
Still for that read-out and setting: in the case of `Cc1ccn2c(C(=O)c3ccc(Br)cc3)cc(-c3cc(-c4ccc(N(C)C)cc4)c(C#N)c(N)n3)c2c1` it was 60.5%.
On the same count and under the same terms, in the case of `O=c1c2ccccc2nc(COc2ccccc2)n1/N=C/c1ccc(F)cc1` it was 78.9%.
On to `Nc1nc(Nc2ccc(Cl)cc2)nn1Cc1cccc(Br)c1`, for which the growth was 41.5%.
Still for that read-out and setting: to `CC(C)CCSc1nc(NC2CC2)c(C#N)c(-c2ccc(C(C)C)cc2)n1` belongs 106%; to `COc1cccc(-c2ccc(/C=N/NC(=O)c3[nH]c4ccc(Br)cc4c3-c3ccccc3)o2)c1`, 31.4%.
Same read-out and setting: in the case of `COc1ccc2nc(Cl)c(-c3cc(-c4ccccc4)nc(=O)[nH]3)cc2c1` it was 60.8%.
With `COc1cc2c(c(OC)c1OC)C(=O)CC(c1cccc(NC(=O)c3cccc(N)c3)c1)O2` (stereo unspecified), the growth was 86.7%.
Same read-out and setting: to `COc1ccc(-c2nc(S(=O)(=O)c3ccccc3)c(S(C)(=O)=O)o2)cc1` belongs 74.5%; to `CN1CCN(c2ccc(C(=O)/C=C/c3ccc(C#N)cc3)cc2)CC1`, 80.7%.
Consider `O=C(NO)c1ccc(Cn2ccc3c(NCc4ccccc4)ncnc32)cc1`, for which the growth is 23.8%.
Still for that read-out and setting: in the case of `O=C(O)CCCCCCCCCCN1C(=O)/C(=C/c2cnc(-c3ccccc3)s2)SC1=S` it was 103%; in that of `Cc1cc(=O)oc2cc(OCCCCOc3ccc(/C=C/C(=O)Nc4ccccc4[N+](=O)[O-])cc3)ccc12`, 127%; in that of `CCOC(=O)CNC(=O)CN(Cc1ccccc1)C(=O)[C@@]1(C)CCC[C@]2(C)[C@H]3CC4C(C(C)C)=C[C@]3(CC[C@H]21)[C@@H]1C(=O)CCC(=O)[C@H]41`, 49.3%.
On the same count and under the same terms, to `Cc1ccc(-c2cc(-c3cc4ccccc4nc3Cl)[nH]c(=O)n2)cc1` belongs -8.6% (active).
In the case of `COc1ccc2cc([C@H](C)C(=O)NCc3ccccc3)ccc2c1`, the growth is 59.5%.
For the compound `COc1cc(Cn2c(C(F)(F)F)cc3c(Cl)ncnc32)ccn1`, the growth was 72.2%.
`CN(C)c1cccc2c(S(=O)(=O)Nc3cccc(-c4csc(NC(=O)CCCCCN5CCN(c6cc7c(cc6F)C(=O)N(C6CCC(=O)NC6=O)C7=O)CC5)n4)c3)cccc12` (stereo unspecified): the growth was 72.7%.
On the same count and under the same terms, to `COc1ccc(-c2nc(S(=O)(=O)c3ccc(C)cc3)c(S(=O)(=O)CC(=O)N(C)Cc3ccccc3)o2)cc1` belongs 78.7%; to `COc1ccc(C=CC(=O)c2ccc(-n3c(C)nc4c(cnn4-c4ccccc4)c3=O)cc2)cc1`, 70.6%; to `O=S(=O)(Nc1ncccn1)c1ccc(-n2c(-c3ccc(Br)cc3)nc(-c3ccccc3)c2-c2ccccc2)cc1`, 26%.
The same measure, in the same setting: to `COc1cc(/C=C/C(=O)c2ccc(NC(=O)CSc3nnc(-c4c[nH]c5ccccc45)n3-c3ccccc3)cc2)cc(OC)c1OC` belongs 69.9%; to `CCCn1c(=O)c2[nH]c(-c3ccc(OCc4nc5ccccc5[nH]4)cc3)nc2n(CCC)c1=O`, -30.3% (active).
For the compound `Cc1ccc2nc(COc3ccc(C(=O)NNC(=S)NC(=O)c4ccccc4)cc3)[nH]c2c1`, the growth was 60.7%.
The same measure, in the same setting: in the case of `COc1nccnc1NS(=O)(=O)c1ccc(NC2=C(Cl)C(=O)c3nc(C)ccc3C2=O)cc1` it was 93.4%; in that of `N#Cc1c(NC(=O)c2ccc(C(O)(C(F)(F)F)C(F)(F)F)cc2)sc2c1CCC(=O)C2`, -57.2% (active).
Same read-out and setting: in the case of `O=C(Cn1nc(-c2ccccc2)ccc1=O)NNC(=S)NC1CCCCC1` it was 105%; in that of `O=C(/C=C/Nc1ccccc1)c1ccc2c(c1)Nc1ccccc1S2`, 43.5%.
Still for that read-out and setting: to `CC1(c2ccccc2)NC(=O)N(CC(=O)Nc2ccc(C(=O)/C=C/c3ccc(Br)cc3)cc2)C1=O` (stereo unspecified) belongs 43.4%.

(Values after PubChem BioAssay (NCI).)
